From PubChem BioAssay
Hits are enriched below; roughly 28% of the tested compounds scored in any of these assays.
CYP2C9 inh: blocks human cytochrome P450 2C9. inhibition, % at 5 µM. actives 20% (n = 96,000). CYP2C9 Supersomes, luciferin-H conversion, luminescence;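 active means blocking of liver enzyme CYP2C9 beyond about 50% at 5 µM, limit read from the data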
Plk1 PBD FP: blocks phosphopeptide binding to human Plk1 polo box domain; Plk1 PBD phosphopeptide binding, fluorescence polarization; actives 0.13% (n = 97,000); P53350; inhibition, %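 (tested at about 20 µM)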; in the data active means inhibition above about 34%, passing the limit was not always enough
CYP2C19 activ: activators of human cytochrome P450 2C19. P33261. recombinant CYP2C19, luciferin-H EGE luminescence; stronger effect = higher value; 0 = fully inhibited enzyme, 1 = untreated enzyme. activation factor at 5 µM. 96,000 tested, under 10 active. AID 1025;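 active means activation factor of at least 2 at 5 µM in the primary screen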
Target sequence (P33261 whole entry, looked up): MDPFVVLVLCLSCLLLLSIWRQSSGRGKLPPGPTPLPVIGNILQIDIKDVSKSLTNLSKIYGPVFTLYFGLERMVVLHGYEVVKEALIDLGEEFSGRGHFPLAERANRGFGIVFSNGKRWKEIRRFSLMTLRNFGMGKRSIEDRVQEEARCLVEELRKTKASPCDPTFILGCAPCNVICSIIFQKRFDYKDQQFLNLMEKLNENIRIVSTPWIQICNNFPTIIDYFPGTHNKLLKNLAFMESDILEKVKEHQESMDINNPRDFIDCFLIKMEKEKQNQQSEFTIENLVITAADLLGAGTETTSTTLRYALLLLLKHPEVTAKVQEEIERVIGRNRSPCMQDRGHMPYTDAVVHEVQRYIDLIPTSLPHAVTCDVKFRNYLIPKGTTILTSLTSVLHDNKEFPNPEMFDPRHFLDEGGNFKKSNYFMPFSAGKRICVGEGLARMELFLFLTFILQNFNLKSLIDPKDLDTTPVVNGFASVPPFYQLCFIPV
PLK1 inh: PLK1 (human) kinase inhibition | P53350 | recombinant PLK1 kinase, TR-FRET peptide phosphorylation | inhibition, % at 10 µM | actives 0.53% (n = 97,000);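 active means inhibition of 50% or more in the single-concentration screen; inactive means inhibition below 50%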
CYP2C9 act: activators of human CYP2C9; recombinant CYP2C9, luciferin-H conversion, luminescence; stronger effect = higher value; factor 1 = untreated enzyme, 0 = blocked; actives 1.4% (n = 96,000); P11712; activation factor at 5 µM;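 active means activation factor of 2 or more for CYP2C9 at a 5 µM dose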
CYP2C19 inh: inhibitors of human CYP2C19. P33261. CYP2C19 Supersomes, luciferin-H EGE luminescence, 30 min. inhibition, % at 5 µM. actives 21% (n = 96,000). AID 778;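 active means CYP2C19 inhibition above a set limit at 5 µM in the primary screen, cut at about 50% in these data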
Numbers stand for hits.

How did Cn1cc(Cl)c(C(=O)OCC(=O)Nc2nc(-c3ccc(Br)cc3)cs2)n1 do in these assays?
Plk1 PBD FP: inactive; PLK1 inh: inactive

Results for CSCCC(C(=O)NCc1cccs1)N1C(=O)c2ccccc2C1=O (stereo not drawn) ?
CYP2C9 inh: inactive; Plk1 PBD FP: inactive; CYP2C19 activ: inactive; PLK1 inh: inactive; CYP2C9 act: inactive; CYP2C19 inh: inactive

What do the screens show for `CN(C)/C=N/C(=S)Nc1ccc(Br)cc1F`?
CYP2C9 inh: inactive; Plk1 PBD FP: inactive; CYP2C19 activ: inactive; PLK1 inh: inactive; CYP2C9 act: inactive; CYP2C19 inh: 59

Results for CC(C)CCN(C)C1CCN(S(=O)(=O)c2cccc(C(F)(F)F)c2)CC1 ?
CYP2C9 inh: inactive; CYP2C19 activ: inactive; CYP2C9 act: inactive; CYP2C19 inh: 52

What do the screens show for `Cc1ccc2nc(SC(C)C(=O)N3CCCC3)[nH]c2c1` (stereo not drawn)?
Plk1 PBD FP: inactive; PLK1 inh: inactive

What do the screens show for `O=C(c1ccc2c(c1)OCO2)N(CC1CCCO1)C1(C(=O)NC2CCCCC2)CCCCC1` (stereo not drawn)?
CYP2C9 inh: 71; Plk1 PBD FP: inactive; CYP2C19 activ: inactive; PLK1 inh: inactive; CYP2C9 act: inactive; CYP2C19 inh: 70

How did O=S(=O)(c1ccc2c(c1)OCCO2)N1CCC(c2nc3ccccc3[nH]2)CC1 do in these assays?
CYP2C9 inh: inactive; Plk1 PBD FP: inactive; CYP2C19 activ: inactive; PLK1 inh: inactive; CYP2C9 act: inactive; CYP2C19 inh: 63.2

How did Cn1c(=O)[nH]c2sc3c(c2c1=O)CC(C)(C)OC3 do in these assays?
CYP2C9 inh: inactive; Plk1 PBD FP: inactive; CYP2C19 activ: inactive; PLK1 inh: inactive; CYP2C9 act: inactive; CYP2C19 inh: inactive

What do the screens show for `CC(C)C(NC(=O)C12CC3CC(CC(C3)C1)C2)C(=O)O` (stereo not drawn)?
CYP2C9 inh: inactive; Plk1 PBD FP: inactive; CYP2C19 activ: inactive; PLK1 inh: inactive; CYP2C9 act: inactive; CYP2C19 inh: inactive

What do the screens show for `CCC1(C(=O)OC)NC(c2ccccc2OC)C2C(=O)N(C)C(=O)C21` (stereo not drawn)?
CYP2C9 inh: inactive; Plk1 PBD FP: inactive; CYP2C19 activ: inactive; PLK1 inh: inactive; CYP2C9 act: inactive; CYP2C19 inh: inactive

What do the screens show for `CN1c2ccccc2C(C)(C)[C@]12C=Cc1cc(O)ccc1O2`?
CYP2C9 inh: 94.8; Plk1 PBD FP: inactive; CYP2C19 activ: inactive; PLK1 inh: inactive; CYP2C9 act: inactive; CYP2C19 inh: 97.4

What do the screens show for `CC(=O)Nc1c(O)n(C)c2ccccc12`?
CYP2C9 inh: inactive; CYP2C19 activ: inactive; CYP2C9 act: inactive; CYP2C19 inh: inactive

What do the screens show for `CCOC(=O)C1=C(Cc2ccc(OC)cc2)C(=O)c2ccccc2C1=O`?
CYP2C9 inh: 55; Plk1 PBD FP: inactive; CYP2C19 activ: inactive; PLK1 inh: inactive; CYP2C9 act: inactive; CYP2C19 inh: 56

What do the screens show for `CCSc1nc2c(c(=O)n1CC)SC(C)C2` (stereo not drawn)?
CYP2C9 inh: inactive; CYP2C19 activ: inactive; CYP2C9 act: inactive; CYP2C19 inh: inactive

Results for CCN(CC)CC(=O)NCc1cc(-c2ccc(OC)cc2)no1 ?
CYP2C9 inh: inactive; Plk1 PBD FP: inactive; CYP2C19 activ: inactive; PLK1 inh: inactive; CYP2C9 act: inactive; CYP2C19 inh: inactive

What do the screens show for `COc1ccc(NS(=O)(=O)c2ccc(Br)s2)cc1OC`?
CYP2C9 inh: 87; Plk1 PBD FP: inactive; CYP2C19 activ: inactive; PLK1 inh: inactive; CYP2C9 act: inactive; CYP2C19 inh: 99

How did COc1ccc(OC)c(N/C=C2/CCCCC2=O)c1 do in these assays?
CYP2C9 inh: 55.1; Plk1 PBD FP: inactive; CYP2C19 activ: inactive; PLK1 inh: inactive; CYP2C9 act: inactive; CYP2C19 inh: inactive

Results for COc1ccccc1-c1cc(C(=O)N/N=C/c2cccs2)c2ccccc2n1 ?
CYP2C9 inh: 96; Plk1 PBD FP: inactive; CYP2C19 activ: inactive; PLK1 inh: inactive; CYP2C9 act: inactive; CYP2C19 inh: 80

How did O=C(Cc1cccs1)OCC(=O)c1ccco1 do in these assays?
CYP2C9 inh: inactive; Plk1 PBD FP: inactive; CYP2C19 activ: inactive; PLK1 inh: inactive; CYP2C9 act: inactive; CYP2C19 inh: inactive

Results for Clc1ccc(CSc2nccn2Cc2ccccc2)cc1 ?
CYP2C9 inh: inactive; Plk1 PBD FP: inactive; CYP2C19 activ: inactive; PLK1 inh: inactive; CYP2C9 act: inactive; CYP2C19 inh: 93.1

How did O=C(CNS(=O)(=O)c1cccs1)Nc1ccc2c(c1)OCCO2 do in these assays?
CYP2C9 inh: inactive; CYP2C19 activ: inactive; CYP2C9 act: inactive; CYP2C19 inh: inactive

How did COCCCNC(=O)c1ccc2nc3ccccc3c(=O)n2c1 do in these assays?
CYP2C9 inh: inactive; Plk1 PBD FP: inactive; CYP2C19 activ: inactive; PLK1 inh: inactive; CYP2C9 act: inactive; CYP2C19 inh: inactive

What do the screens show for `CC(C)C(C(=O)NCC1CCCO1)N(Cc1ccco1)C(=O)CNS(=O)(=O)c1ccccc1` (stereo not drawn)?
CYP2C9 inh: inactive; Plk1 PBD FP: inactive; CYP2C19 activ: inactive; PLK1 inh: inactive; CYP2C9 act: inactive; CYP2C19 inh: inactive

What do the screens show for `COc1ccccc1-c1c(C(F)(F)F)oc2cc(OC(=O)c3cccc([N+](=O)[O-])c3C)ccc2c1=O`?
CYP2C9 inh: 73; Plk1 PBD FP: inactive; CYP2C19 activ: inactive; PLK1 inh: inactive; CYP2C9 act: inactive; CYP2C19 inh: 76

How did COC(=O)c1ccccc1NC(=O)C1CC(c2ccc(F)cc2)=NO1 (stereo not drawn) do in these assays?
CYP2C9 inh: inactive; Plk1 PBD FP: inactive; CYP2C19 activ: inactive; PLK1 inh: inactive; CYP2C9 act: inactive; CYP2C19 inh: inactive

What do the screens show for `CCCn1nnnc1NCc1ccccc1OCc1cccs1`?
CYP2C9 inh: inactive; Plk1 PBD FP: inactive; CYP2C19 activ: inactive; PLK1 inh: inactive; CYP2C9 act: inactive; CYP2C19 inh: inactive

How did Clc1ccc(NC2(c3nnnn3C3CCCCC3)CCCCC2)cc1 do in these assays?
CYP2C9 inh: inactive; Plk1 PBD FP: inactive; CYP2C19 activ: inactive; PLK1 inh: inactive; CYP2C9 act: inactive; CYP2C19 inh: inactive

Results for O=C(Nc1ccccc1)c1ccc(NCc2ccco2)c(S(=O)(=O)N2CCOCC2)c1 ?
CYP2C9 inh: 90; Plk1 PBD FP: inactive; CYP2C19 activ: inactive; PLK1 inh: inactive; CYP2C9 act: inactive; CYP2C19 inh: 87

Results for CCOC(=O)Cc1csc(NS(=O)(=O)c2ccc(F)cc2)n1 ?
CYP2C9 inh: 50; Plk1 PBD FP: inactive; CYP2C19 activ: inactive; PLK1 inh: inactive; CYP2C9 act: inactive; CYP2C19 inh: inactive

What do the screens show for `CCOC(=O)COc1ccc2c3c(c(=O)oc2c1C)CCC3`?
CYP2C9 inh: 79; Plk1 PBD FP: inactive; CYP2C19 activ: inactive; PLK1 inh: inactive; CYP2C9 act: inactive; CYP2C19 inh: 65

What do the screens show for `CCOC(=O)CNc1c(-c2ccc(O)cc2)nc2ccc(Cl)cn12`?
CYP2C9 inh: inactive; Plk1 PBD FP: inactive; CYP2C19 activ: inactive; PLK1 inh: inactive; CYP2C9 act: inactive; CYP2C19 inh: inactive
